Among the data in PubChem BioAssay (NCATS) are Potency values, retold here.

Experiment [1] relates to Zika virus NS2B-NS3 protease (unlinked complex). Description: Primary screen GU Rhodamine qHTS for Zika virus inhibitors: Unlinked NS2B-NS3 protease assay (AID 1347159). Also: nearly all actives have a fitted effect of over 60% in size. In short, it runs like this:
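A qHTS format was used, with compound concentrations ranging up to 114 microM. Each compound was preincubated with 25 nM NS2B-NS3 protease, and the substrate was then added at 1.5 microM. Curves were fitted with a 4-parameter Hill model.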
Background: Quantitative high-throughput screening tests each substance at several concentrations.

The test system of experiment [2] is Zika virus NS2B-NS3 protease (linked construct). Description: Primary screen NINDS Rhodamine qHTS for Zika virus inhibitors (AID 1347160). Also: nearly all actives have a fitted effect of over 55% in size. In short, it runs like this: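 Kinetic fluorescence (Ex 480 nm, Em 540 nm) over 15 min with 1.5 microM Rhodamine110 peptide and 25 nM linked protease.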

Results filed as inconclusive are left out. A call without a number means that no potency is given here. A number with no mark means an inactive call. Activity calls are given as the source filed them. Calls follow the shape of the dose curve; as a rule, active = well fitted inhibition curve with a large enough effect; inconclusive = small, poorly fitted or top-dose-only effect; inactive = no such curve, though single readings can be large or run the other way.
Potency is read from the fitted curve at half-maximal effect.

Consider `COC(C)(C)CCn1nc(Nc2c(C)cccc2C)c2cnc(Nc3ccc(OCCN4CCCC4)c(F)c3)nc21`, for which the Potency result in experiment [1] and in experiment [2] was “inactive” throughout.
As to `CC(=O)O[C@@H]1CC[C@@]2(C)C(CC[C@]3(C)C2[C@H](O)C=C2[C@H]4[C@@H](C)[C@H](C)CC[C@]4(C)CC[C@]23C)[C@@]1(C)C(=O)O` (stereo not given in full), the values for the Potency in experiment [1] and in experiment [2] were 7.08 µM (active) and 11.2 µM (active), respectively.
The matching figures for `CC1CCC(=O)CC(SCC(O)C(=O)O)CCC(=O)O1` (stereo not given): “inactive” and “inactive”.
The matching figures for `C=C1C(=O)OC2CC(C)C(CCC(C)=O)=CCC12` (stereo not given): “inactive” and “inactive”.
The matching figures for `C#CCNCc1cc2cc(OCc3ccccc3)ccc2[nH]1`: “inactive” and “inactive”.
For `Cc1ccc(CNc2ncnc3ccc(-c4ccc(CO)o4)cc23)o1`, the Potency result in experiment [1] and in experiment [2] was “inactive” each time.
For the compound `Cc1noc(C)c1-c1cc(O)cc(C(O)c2ccccc2)c1` (stereo not given), the Potency entry in experiment [1] and in experiment [2] was “inactive” in each case.
With `COCC(c1ccc(C(F)(F)F)cc1)N1CCN(C2(C)CCN(C(=O)c3c(C)ncnc3C)CC2)CC1C` (stereo not given), the Potency result in experiment [1] and in experiment [2] was “inactive” in each case.
As to `CC(CCC1(O)OC2CC3C4CC=C5C[C@@H](O[C@@H]6O[C@H](CO)[C@@H](O[C@@H]7O[C@@H](C)[C@H](O)[C@@H](O)[C@H]7O)[C@H](O)[C@H]6O[C@@H]6O[C@@H](C)[C@H](O)[C@@H](O)[C@H]6O)CC[C@]5(C)C4CC[C@]3(C)[C@@]2(O)[C@@H]1C)CO[C@@H]1O[C@H](CO)[C@@H](O)[C@H](O)[C@H]1O` (stereo not given in full), the Potency result in experiment [1] and in experiment [2] was “inactive” throughout.
Regarding `COc1ccc(-c2csc(NC(=O)[C@H]3CCCCN3S(=O)(=O)c3ccc(C)cc3)n2)cc1`, the Potency entry in experiment [1] and in experiment [2] was “inactive” throughout.
On to `CCn1c(N)c(C(=O)NC)c(=O)c2ccc(C#CC(C)(O)COC)nc21` (stereo not given), for which the Potency result in experiment [1] and in experiment [2] was “inactive” throughout.
Regarding `CN(C)S(=O)(=O)c1ccc(NC(=S)N2CCC(C(O)(c3ccccc3)c3ccccc3)CC2)cc1`, the Potency entry in experiment [1] and in experiment [2] was “inactive” each time.
On to `c1ccc(-c2cnn3cc(-c4ccc(OCCN5CCOCC5)cc4)cnc23)cc1`, for which the Potency result in experiment [1] and in experiment [2] was “inactive” in each case.
As to `O=C(NCC1CCN(Cc2cccc(Cl)c2)CC1)[C@@H]1CCCN(c2ncnc3c2nc2n3CCCC2)C1`, the Potency result in experiment [1] and in experiment [2] was “inactive” in each case.
Take `COc1cc(C#N)ccc1S(=O)(=O)Nc1ccc2c(c1)cc(C)c(=O)n2C`: the Potency result in experiment [1] and in experiment [2] was “inactive” in each case.
As to `CN(C)C(=O)Nc1cc(-c2ccccc2)ccc1N(C)C`, the Potency entry in experiment [1] and in experiment [2] was “inactive” in each case.
Take `O=C(NCCCNc1nc(Nc2cccc(CN3CCOCC3)c2)ncc1C1CC1)C1CCC1`: the Potency result in experiment [1] and in experiment [2] was “inactive” throughout.
With `CN(C)[C@@H]1CCc2[nH]c3ccc(NC(=O)c4ccc(F)cc4)cc3c2C1`, the Potency result in experiment [1] and in experiment [2] was “inactive” throughout.
With `CC1(C)CN(C(=O)c2ccc(-c3cccc4nc(NC(=O)C5CC5)nn34)cc2)C1`, the Potency entry in experiment [1] and in experiment [2] was “inactive” each time.
In the case of `Nc1ncnc2c1c(-c1ccc(Cl)cc1)nn2-c1cccc(-c2cnnn2Cc2cccc(-c3ccccc3)c2)c1`, the Potency result in experiment [1] and in experiment [2] was “inactive” throughout.
For the compound `CC(C)C[C@@H]1NC(=O)[C@@H]2C[C@@]34C[C@@H]5[C@@]6(C)CCCC(C)(C)C6CC[C@@]5(C)N(c5ccccc53)[C@H]4N2C1=O` (stereo not given in full), the Potency entry in experiment [1] and in experiment [2] was “inactive” each time.
Take `N#CC(CCCN1CCN(/N=C/c2cccnc2)CC1)(c1ccccc1)c1ccccc1`: the Potency result in experiment [1] and in experiment [2] was “inactive” each time.
As to `O=C(c1cc(Cc2n[nH]c(=O)c3ccccc23)ccc1F)N1CCCNCC1`, the Potency result in experiment [1] and in experiment [2] was “inactive” in each case.
For `O=C(Nc1nc2ccc([N+](=O)[O-])cc2s1)C1CCCCC1`, the Potency entry in experiment [1] and in experiment [2] was “inactive” in each case.
Take `Fc1ccc2c(CCNCc3cccc(OCC(F)(F)C(F)F)c3)c[nH]c2c1`: the Potency entry in experiment [1] and in experiment [2] was “inactive” in each case.
As to `COc1ccccc1N1CCN(c2ncnc3n[nH]c(Br)c23)CC1`, the Potency entry in experiment [1] and in experiment [2] was “inactive” in each case.
With `CCC(C)CNCC(=O)N1CCc2sccc2C1COc1cccc(C)c1` (stereo not given), the Potency entry in experiment [1] and in experiment [2] was “inactive” in each case.
`Cc1cc(NC(=O)c2cccc(NC(=O)/C=C/CN(C)C)c2)ccc1Nc1nccc(-c2cccnc2)n1`: the Potency result in experiment [1] and in experiment [2] was “inactive” in each case.
On to `CN1CCC(c2cn(C)c3ccc(OS(=O)(=O)c4c(F)cccc4F)cc23)CC1`, for which the Potency entry in experiment [1] and in experiment [2] was “inactive” throughout.
Take `COc1ccncc1C(=O)NC(=O)Nc1ccc(-c2ccccc2)c(C(F)(F)F)c1`: the Potency entry in experiment [1] and in experiment [2] was “inactive” in each case.
For the compound `Cc1[nH]c2ccccc2c1CCNC(=O)c1cccs1`, the Potency entry in experiment [1] and in experiment [2] was “inactive” in each case.
For the compound `Cc1c[nH]c2ncnc(N3CCC(CN)(C(=O)Nc4cccc(OC(=O)N(C)C)c4)CC3)c12`, the Potency result in experiment [1] and in experiment [2] was “inactive” throughout.
As to `O=C(c1ccc(Cl)cc1)N1CCN(c2ccnc3cc(Cl)ccc23)CC1`, the Potency result in experiment [1] and in experiment [2] was “inactive” in each case.
For `CNc1nc(NCc2ccc(NS(C)(=O)=O)cc2Cl)cc(-c2ccccn2)n1`, the Potency result in experiment [1] and in experiment [2] was “inactive” throughout.
For `CCC(CC)Nc1nc(C)c(-c2ccc(OC(F)(F)F)cc2OC)nc1OC`, the Potency entry in experiment [1] and in experiment [2] was “inactive” in each case.
